Pf Dd2 inh: blocks in vitro growth of P. falciparum Dd2; P. falciparum Dd2 growth, SYBR Green, 72 h; Potency, µM (top dose mostly 28.9 µM), most hits filed as inhibitors; 120,000 compounds, 4.3% hits; AID 1347417; active = well fitted inhibition curve with a large enough effect; also: nearly all actives have a fitted effect of over 65% in size
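Infected erythrocytes (Dd2, 0.3% parasitemia, 2.5% hematocrit final) are added to compound in RPMI-1640/Albumax II medium, grown 72 h at 37C in low oxygen, then lysed with saponin/Triton-X containing SYBR Green and read by fluorescence.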
Each line names hits and unclear results; the compound was inactive in the other large screens. The sample as a whole holds a higher share of hits than the screen did.

COc1cc(OC)c(NC(=O)c2cnn(-c3cccc(Cl)c3C)c2C2CCN(C(=O)OC(C)(C)C)CC2)cc1Cl	Pf Dd2 inh 3.5µM
CCc1ccc(NC(=O)CSc2nccn2-c2cccc(C)c2C)cc1	none
O=C(NCCc1ccccc1)c1ccc(CN2C(=O)NC3(CCOCC3)C2=O)cc1	none
CCC(=O)N1CCc2cc(Br)cc(S(=O)(=O)N3CCCC(C(=O)Nc4cccc(F)c4)C3)c21 (stereo not given)	Pf Dd2 inh 3.5µM
COc1ccc(-c2cn3c(n2)sc2cc(C(=O)Nc4c(C)cccc4C)ccc23)cc1	none
O=C1CC(c2ccccc2)N(C(=O)CNC(=O)c2[nH]nc3c2COc2ccccc2-3)CCCCCN1 (stereo not given)	Pf Dd2 inh 2.51µM
CCOc1ccccc1CNC(=O)c1c(OCC)cc(=O)n2c1CCCC2	none
COc1cc2c(cc1OC)C(CNC(=O)C1CCCC1)N(C(=O)NC(C)C)CC2 (stereo not given)	none
COC(=O)[C@@H]1Cc2c([nH]c3ccccc23)[C@@H]2C[C@@H](NCCNC(C)=O)C[C@@H](c3ccc(F)c(F)c3)N12	none
O=C(Cc1ccsc1)Nc1ccc2c(N3CCCC3)ncnc2c1	Pf Dd2 inh 5µM
CCCNC(=O)Cc1csc2nc(C)c(-c3cc(C)n(-c4ccc(C)cc4)n3)c(=O)n12	none
CCOc1cc(C2C(C(=O)Nc3ccccc3)=C(C)Nc3ncnn32)cc(Br)c1O (stereo not given)	none
CCCNC(=O)C1CCC(Cn2c(=O)c3sccc3n(Cc3ccccc3C)c2=O)CC1 (stereo not given)	none
Clc1ccccc1C1(c2ccnc(NCc3ccccc3)n2)CCNCC1	Pf Dd2 inh 4.5µM
COCCn1c(C)cnc1CCNC(=O)c1cccc(C)c1	none
O=C(N[C@@H]1CN(C(=O)c2nccc3ccccc23)CC[C@@H]1CO)C1CC1	none
O=C(CSc1nc2ccccc2c2nc(-c3ccccc3)nn12)Nc1ccc(Br)cc1	none
Cc1cnc(C2CCN(S(=O)(=O)c3ccccc3)C2)n1C(C)C (stereo not given)	Pf Dd2 inh 4µM
CCOC(=O)C1(Cc2cccc(OC)c2)CCCN(Cc2cnc[nH]2)C1 (stereo not given)	none
CCOc1ccc(-c2cc3c(=O)n(CCNC(=O)c4ccc(Cl)cc4)ccn3n2)cc1	none
COc1cccc(C(=O)N2CC(F)(F)C[C@H]2c2nc(C)no2)c1	none
Cc1nc2cccnc2n1CC1CCCN(S(=O)(=O)c2cccc(Br)c2)C1 (stereo not given)	Pf Dd2 inh 6.31µM
Cc1nn(-c2ccc(F)cc2)c(Oc2ccc(F)cc2F)c1CCC(=O)N(C)C(C)C	none
CCn1cc(C(=O)N2CCN(c3ccccc3F)CC2)c(=O)c2cc(S(=O)(=O)N(C)C)ccc21	none
Cc1ccc(NC(=O)C2CC(=O)Nc3ncnn32)cc1 (stereo not given)	none
CCOc1ccccc1C1NC(=O)N(CC(=O)N(C)c2cccc(C)c2)C2=C1C(=O)OC2 (stereo not given)	none
Cc1noc(C)c1Cn1cc2c3c(cccc31)[C@H](CC(C)C)N[C@H](C(=O)O)C2	none
O=C(NC1CCN(c2cc(-c3cccs3)[nH]n2)C1)c1cc(F)ccc1Cl (stereo not given)	none
Cc1c(Cl)cccc1-n1ncc(C(=O)Nc2ccc(F)cc2F)c1C1CCN(C(=O)OC(C)(C)C)CC1	none
Cc1cnc(CCNC(=O)COc2ccccc2)n1C1CCC1	Pf Dd2 inh 3.2µM
C[C@H]1[C@@H]2[C@@H](O)C([C@H](C)C(=O)NCc3ccccn3)CC[C@@]2(C)CC[C@@H]1NC(=O)c1ccc(C#N)cc1 (stereo not given in full)	Pf Dd2 inh 8.9µM
CC(C)NC(=O)c1cc(Br)cn2ccnc12	none
O=C(Cn1nnc(-c2ccc(Cl)cc2)n1)NCc1ccc(F)cc1	none
COc1ccccc1CCC(=O)N1CCN(c2cc(-c3cccs3)[nH]n2)CC1	none
CN(C)c1ccc2nnc(-c3cc(C(=O)N(C)c4ccccc4)ccn3)n2n1	none
Cc1ccc(Cl)cc1NC(=O)c1sc2nc(C)c(C)c(C)c2c1N	none
Cc1c(CC(=O)NC(C)C2CC2)c2c(n1Cc1ccccc1F)CCCC2=O (stereo not given)	Pf Dd2 inh 10µM
COc1ccccc1CNC(=O)c1ccc2c(c1)C(O)CCCCCN2C (stereo not given)	none
O=C(O)COCC(=O)N1Cc2[nH]cnc2C[C@H]1c1nc(Cc2ccccc2)no1	none
CN1C(=O)C2(CCN(C(=O)CCn3cnnn3)CC2)c2ccccc21	none
COc1ccc(CC(=O)N2CCn3c(nnc3-c3ccc(OC)cc3)C2)cc1	none
Cc1nc(CN2Cc3nc(Nc4ccc(C(F)(F)F)cc4)ccc3OCC2=O)cs1	Pf Dd2 inh 11.2µM
O=C(N[C@H]1CCN2C(=O)c3cc(-c4ccc(Cl)cc4)ccc3NC(=O)[C@@H]2C1)c1ccncc1	none
CCN(CC)C(=O)C1=C(C)Nc2nc3ccccc3n2C1c1ccc(Cl)cc1 (stereo not given)	none
CCN(CC)C(=O)C1CCN(S(=O)(=O)c2c(C)noc2/C=C/c2cccc(OC)c2)CC1	none
Cc1nc2ccc(S(=O)(=O)NCC(=O)Nc3ccc(C)c(Cl)c3)cc2s1	none
Cc1noc2c(NC(C)C)cc(-c3ccc(Cl)cc3)nc12	none
CCOC(=O)c1ccc(NC(=O)c2cn(-c3ccccc3)nc2-c2ccc(Br)cc2)cc1	none
CCN1C(=O)C(CC(=O)NCC2CCCO2)Sc2ncccc21 (stereo not given)	none
COc1cccc(N2C(=O)CSC23C(=O)N(CC(=O)Nc2cc(C)ccc2C)c2ccccc23)c1 (stereo not given)	Pf Dd2 inh 8.9µM
CCCCN(CC)CCCNC(=O)c1cc2c(=O)oc3ccc(C)cc3c2s1	none
CC(C)c1ccc2c(c1)NC(c1ccncc1)=NC(c1cccs1)=N2	none
CCC(CC)C(=O)N1C[C@@H]2OCC(=O)N(CC3CC3)[C@@H]2C1	none
COc1ccc(N2C(=O)CSC23C(=O)N(Cc2ccc(C)cc2)c2ccccc23)cc1Cl (stereo not given)	none
Cc1ccc(-c2nnc(C3CN(C(=O)c4ccn[nH]4)CC34CCOCC4)o2)cc1 (stereo not given)	none
COc1ccc(OC)c(CNC(=O)CC2CCOCC2)c1	none
CCOC(=O)c1sc(NC(=O)c2nc(SC)ncc2Cl)c(C(=O)OCC)c1C	none
COc1ccc(NC(=O)CSc2cn(CC(=O)N3CCOCC3)c3ccccc23)cc1OC	none
Cn1cnc(C(=O)N2CCC(N3C(=O)C4(CCCC4)C3c3ccccc3)CC2)c1 (stereo not given)	none
COc1ccc(-c2nc3ccc(C)cn3c2Nc2ccc3c(c2)OCO3)cc1	none
O=C(CC[C@@H]1CNC(=O)[C@@H]2C[C@H](NS(=O)(=O)c3ccc(F)cc3)CN12)NCc1ccccc1	none
CCN1CC(CN(C)C(=O)c2cc(Cn3c(C)nc4ccccc43)[nH]n2)CC1=O (stereo not given)	none
Cc1cc(C(=O)N2CCOC(CC(c3ccccc3)c3ccccc3)C2)no1 (stereo not given)	none
COCc1nc(CCNC(=O)CCC2CCCC2)no1	none
Cc1ccc(C(=O)N2CCN(C(=O)c3nnn4c3COC(c3ccc(F)cc3)C4)CC2)cc1C (stereo not given)	Pf Dd2 inh 7.1µM
CC(C)N1C[C@H](C(=O)NCc2ccc(F)cc2F)[C@H](C(=O)O)C1	none
COc1ccccc1CN1CCCC(CN(CCN(C)C)C(=O)c2ccccc2OC)C1 (stereo not given)	none

Screens deposited in PubChem BioAssay by National Center for Advancing Translational Sciences (NCATS).
